Results: PubChem BioAssay AID779 (Sanford-Burnham Center for Chemical Genomics, 2007)
Activity calls are given as the source filed them. How the calls were made is not given here.

experiment: placental alkaline phosphatase inhibitors, dose response, counter-screen, biochemical, colorimetric (AID 779); conditions: PLAP counter-screen, colorimetric OD read-out

Row | Structure (SMILES) | IC50
1 | O=[N+]([O-])c1ccc(N(c2ccccc2)c2ccccc2)cc1 | > 50 µM (inactive)
2 | COc1cccc(C2(CSc3nnc(-c4cc(OC)c(OC)c(OC)c4)o3)OCCO2)c1 | > 50 µM (inactive)
3 | CCOC(=O)C1=C(C)N=c2s/c(=C/c3ccco3)c(=O)n2C1c1cccc(OC)c1 (configuration not stated) | > 50 µM (inactive)
4 | Cc1nn(-c2ccccc2)c2c1C(c1cccnc1)N1C=C(S(=O)(=O)N3CCCCC3)C=CC1=N2 (configuration not stated) | > 50 µM (inactive)
5 | CCOC(=O)C(C(=O)OCC)c1cc(Br)c2noc3c2c1C(=O)c1ccccc1-3 | > 50 µM (inactive)
6 | Fc1ccc(-c2cc3nc4c(c(N5CCOCC5)n3n2)CCCC4)cc1 | > 50 µM (inactive)
7 | Cc1cc(C)c2nc(N3CCCN(C(=O)c4ccco4)CC3)c(C#N)cc2c1 | > 50 µM (inactive)
8 | CC(=O)Nc1ccc(NC2=Nc3ccccc3N3C2=Nc2c(c(C)nn2-c2ccccc2)C3c2ccccc2)cc1 (configuration not stated) | > 50 µM (inactive)
9 | CCCCCCOC(=O)C(C#N)c1nc2ccccc2nc1N1CCN(CC)CC1 (configuration not stated) | > 50 µM (inactive)
10 | Cc1ccccc1C(=O)c1cccn1CC(=O)NCC1CCCO1 (configuration not stated) | > 50 µM (inactive)
11 | CC1Cc2ccccc2N1Cc1nc2cc(C(F)(F)F)ccc2c(=O)[nH]1 (configuration not stated) | > 50 µM (inactive)
12 | CC(=O)N(c1ccc2oc(=O)sc2c1)S(=O)(=O)c1ccccc1 | > 50 µM (inactive)
13 | CC(C)CC(C(=O)Nc1oc(-c2ccco2)c(-c2ccco2)c1C#N)N1C(=O)c2ccccc2C1=O (configuration not stated) | > 50 µM (inactive)
14 | O=C(c1ccc2c(=O)n(Cc3ccc4c(c3)OCO4)c(=S)[nH]c2c1)N1CCCCC1 | > 50 µM (inactive)
15 | CSc1nc(NCCOCCO)c2sc3nc(-c4ccco4)c4c(c3c2n1)CCC4 | > 50 µM (inactive)
16 | Cc1cc2cc(CNC(=O)c3ccc(S(=O)(=O)N4CCCCC4)cc3)ccc2n1C | > 50 µM (inactive)
17 | COc1cc(/C=C2\SC(=S)N(Nc3ncc(C(F)(F)F)cc3Cl)C2=O)cc(OC)c1OC | > 50 µM (inactive)
